# Test results reported in PubChem BioAssay (NCI).
# About 79,000 compounds went through this panel and 15% of them were active in at least one assay; those are over-represented in the sample as a whole. Values without a mark were called inactive. Calls of active or inactive are those of the source. Cut-off read from the data, not from the text of the source: active = growth inhibition above about 70%; inactive = the rest.
# Assays:
# [1] = NCI Yeast Anticancer Drug Screen. Data for the sgs1 mgt1 strain (AID 161);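 note: 0% = growth of cultures given vehicle only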; conditions: S. cerevisiae sgs1 mgt1 strain, active compounds read high
# In short: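 This yeast growth screen uses a strain with defined DNA-repair lesions; compound-treated growth is compared with vehicle-treated growth.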
# [2] = NCI Yeast Anticancer Drug Screen. Data for the CLN2oe strain (AID 163);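 note: 0% = growth of vehicle-only control cultures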; conditions: S. cerevisiae CLN2oe strain, active compounds read high
# In short: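 Whole-cell yeast growth assay. A strain engineered for altered cell-cycle control received compound, and inhibition relative to vehicle-treated cultures was recorded.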
# [3] = NCI Yeast Anticancer Drug Screen. Data for the cln2 rad14 strain (AID 165);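 note: 0% = growth equal to vehicle treated cultures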; conditions: S. cerevisiae cln2 rad14 strain, active compounds read high
# In short: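 Yeast strain cln2 rad14, bearing defects in cell cycle control and DNA repair, serves as the test system; values reflect growth inhibition compared with vehicle.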
# [4] = NCI Yeast Anticancer Drug Screen. Data for the bub3 strain (AID 167); conditions: S. cerevisiae bub3 mutant strain, active compounds read high
# In short: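 Steps: expose the mutant yeast strain to compound; grow alongside vehicle-treated cultures; measure growth; express inhibition against the vehicle cultures.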
# [5] = NCI Yeast Anticancer Drug Screen. Data for the wt2 strain (AID 169);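 note: 0% = growth of vehicle-treated yeast cultures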; conditions: S. cerevisiae wt2 strain growth inhibition, active compounds read high
# In short: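 Treated yeast vs. vehicle-treated yeast: growth inhibition determined.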
# [6] = NCI Yeast Anticancer Drug Screen. Data for the mlh1 strain (AID 171);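 note: 0% = growth of vehicle-treated control cultures of the same strain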; conditions: S. cerevisiae mlh1 strain growth inhibition, active compounds read high
# In short: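 A yeast strain with a defined genetic lesion serves as the test organism. Cultures receive compound or vehicle, and growth is measured.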
# [7] = NCI Yeast Anticancer Drug Screen. Data for the sgs1 strain (AID 173);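 note: 0% = growth of vehicle-only control cultures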; conditions: S. cerevisiae sgs1 mutant, active compounds read high
# In short: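 A genetically defined yeast mutant is incubated with the test compound, and its growth is compared to that of the same strain given vehicle.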
# [8] = NCI Yeast Anticancer Drug Screen. Data for the mlh1 rad18 strain (AID 175); conditions: S. cerevisiae mlh1 rad18 strain growth inhibition, active compounds read high
# In short: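 Steps: expose repair-defective yeast to compound; measure growth; express inhibition against vehicle-treated controls.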
# [9] = NCI Yeast Anticancer Drug Screen. Data for the rad18 strain (AID 177); conditions: S. cerevisiae rad18 mutant growth inhibition, active compounds read high
# In short: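 Measured value is growth inhibition of a yeast strain bearing a DNA repair alteration, referenced to vehicle-treated cells.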
# [10] = at 5.0 µM (retest, dose inferred, filed as 0.5)
# [11] = at 50.0 µM (retest, dose inferred, filed as 5.0)
smiles,measurement,setting,value
O=C(NC(N1CCN(c2cc3c(cc2F)c(=O)c(C(=O)O)cn3C2CC2)CC1)(C(F)(F)F)C(F)(F)F)c1ccccc1,growth inhibition,[1]; [10],4%
same,growth inhibition,[1]; [11],25%
same,growth inhibition,[1]; at 50.0 µM,11.2%
same,growth inhibition,[2]; at 1.2 µM,2%
same,growth inhibition,[2]; at 3.7 µM,0%
same,growth inhibition,[2]; at 11.0 µM,1%
same,growth inhibition,[2]; at 33.0 µM,15%
same,growth inhibition,[2]; at 100.0 µM,58%
same,growth inhibition,[3]; [10],-3%
same,growth inhibition,[3]; [11],20%
same,growth inhibition,[3]; at 50.0 µM,33.9%
same,growth inhibition,[4]; at 1.2 µM,0%
same,growth inhibition,[4]; at 3.7 µM,-1%
same,growth inhibition,[4]; [10],-7%
same,growth inhibition,[4]; at 11.0 µM,1%
same,growth inhibition,[4]; at 33.0 µM,2%
same,growth inhibition,[4]; [11],6%
same,growth inhibition,[4]; at 50.0 µM,-13.9%
same,growth inhibition,[4]; at 100.0 µM,48%
same,growth inhibition,[5]; at 1.2 µM,-2%
same,growth inhibition,[5]; at 3.7 µM,-2%
same,growth inhibition,[5]; at 11.0 µM,-1%
same,growth inhibition,[5]; at 33.0 µM,9%
same,growth inhibition,[5]; at 100.0 µM,34%
same,growth inhibition,[6]; at 1.2 µM,-4%
same,growth inhibition,[6]; at 3.7 µM,-2%
same,growth inhibition,[6]; at 11.0 µM,0%
same,growth inhibition,[6]; at 33.0 µM,11%
same,growth inhibition,[6]; at 100.0 µM,39%
same,growth inhibition,[7]; at 1.2 µM,-3%
same,growth inhibition,[7]; at 3.7 µM,-2%
same,growth inhibition,[7]; at 11.0 µM,1%
same,growth inhibition,[7]; at 33.0 µM,29%
same,growth inhibition,[7]; at 100.0 µM,58%
same,growth inhibition,[8]; [10],-5%
same,growth inhibition,[8]; [11],80% (active)
same,growth inhibition,[8]; at 50.0 µM,-1.3%
same,growth inhibition,[9]; at 1.2 µM,-3%
same,growth inhibition,[9]; at 3.7 µM,-2%
same,growth inhibition,[9]; at 11.0 µM,-1%
same,growth inhibition,[9]; at 33.0 µM,20%
same,growth inhibition,[9]; at 100.0 µM,52%
